# Assay outcomes deposited in PubChem BioAssay by Paczesny and Yang Labs, IUPUI and University of Michigan.
# The entries come from a sample that favours hits as a whole.
# ST2 inh: inhibitors of human ST2 (IL1RL1) binding to IL-33, primary screen, biochemical, AlphaLISA; AlphaLISA ST2-Fc/biotin-IL-33 interaction, 1 h; inhibition, % for hits at 17 µM; 2.3% of 78,000 active; in the data active = inhibition above about 30%
# Target sequence (Q01638 whole entry, looked up): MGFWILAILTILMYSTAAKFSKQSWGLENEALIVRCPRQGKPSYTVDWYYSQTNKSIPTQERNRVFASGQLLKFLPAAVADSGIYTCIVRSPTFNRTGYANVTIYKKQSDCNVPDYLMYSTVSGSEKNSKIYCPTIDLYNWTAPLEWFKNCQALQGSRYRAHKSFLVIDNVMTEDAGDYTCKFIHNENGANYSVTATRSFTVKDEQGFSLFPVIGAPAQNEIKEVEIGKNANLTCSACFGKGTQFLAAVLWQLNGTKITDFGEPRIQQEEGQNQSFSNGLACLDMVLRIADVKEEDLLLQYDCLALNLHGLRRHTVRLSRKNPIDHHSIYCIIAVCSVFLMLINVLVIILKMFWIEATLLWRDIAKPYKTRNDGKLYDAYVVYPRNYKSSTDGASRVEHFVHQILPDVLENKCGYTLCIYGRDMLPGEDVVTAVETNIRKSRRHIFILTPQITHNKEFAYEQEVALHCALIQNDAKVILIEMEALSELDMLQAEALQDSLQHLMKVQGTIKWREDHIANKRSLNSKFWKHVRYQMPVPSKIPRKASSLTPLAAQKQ
# The depositor's hits bear a star; i = inactive.
SMILES,ST2 inh
COc1ccc([N+](=O)[O-])cc1NC(=O)c1cc2cc3ccc(C)cc3nc2s1,46.0%*
CCCCNC(=O)C1c2cc(OC)c(OC)cc2C(=O)N(C)C1c1ccccc1F (stereo not drawn),i
O=S(=O)(N=C(Nc1cccc(O)c1)c1ccccc1)c1ccc(Cl)cc1,i
COc1ccc(CNS(=O)(=O)c2ccc3c(c2)CCN3C(=O)C2CC2)cc1,i
c1ccc(-c2ncn(C3CCNC3)c2-c2ccc(Sc3ncn[nH]3)o2)cc1 (stereo not drawn),i
COCC(=O)N1CCN(C(C)=O)C[C@@H]1C(=O)N[C@H](C)C(=O)OC,i
COc1ccc(-c2cc(C(=O)Nc3sc4c(c3C(N)=O)CCC(C)C4)no2)cc1OC (stereo not drawn),i
O=C(NCCCNCCCNC(=O)c1ccc(/C=N\O)nc1)c1ccc(/C=N\O)nc1,i
COc1ccccc1NC1=CC(=O)CC(c2ccccc2)C1 (stereo not drawn),i
COc1ccccc1NCc1cccs1,32.0%*
COc1ccc(CCNC(=O)CN2CCN(C(N)=O)CC2)cc1,i
CN1C[C@H](O)C[C@H]1c1nc(-c2cccc([N+](=O)[O-])c2)no1,i
CCC(CC)n1ncc(C)c1NC(=O)c1cc(C)nc(C)n1,i
Cc1ccn2cc(CNC(=O)c3cccc(-n4cccn4)c3)nc2c1,i
Cc1c(C(=O)NCCN2CCOCC2)oc2ccc(S(=O)(=O)N3CCCC3)cc12,i
CC(=O)Nc1cccc(NC(=O)c2ccc([N+](=O)[O-])cc2)c1,i
COc1ccc(C2SCCN2S(=O)(=O)c2ccc(Cl)c(Cl)c2)cc1 (stereo not drawn),i
Cc1cc(C)c(S(=O)(=O)N2CCN(c3ccccc3)CC2)cc1C,i
Cc1ccc(C2C(C#N)=C(N)Oc3c2sc2ccccc32)o1 (stereo not drawn),39.0%*
CCOC(=O)CC1=C(C(=O)OCC)C(c2ccc(C)o2)C(C#N)=C(N)O1 (stereo not drawn),i
Nc1c(Nc2cccc(C(=O)O)c2)c2ccccc2oc1=O,i
O=[N+]([O-])c1cc(C=Nc2ccc3c(c2)OCCO3)ccc1Br,i
CC(Cn1cnc2ccccc21)C(=O)O (stereo not drawn),i
CCN1C(=O)N(CCc2ccccc2)C2(CCN(CCc3ccccc3)CC2)C1=O,33.0%*
Cc1ccc(C2C(C#N)=C(N)OC3=C2C(=O)CCC3)o1 (stereo not drawn),i
SMILES,ST2 inh
Cc1ccccc1CNC(=O)CSCc1ccc([N+](=O)[O-])cc1,i
O=C(c1cc(-c2cccc(Cl)c2)on1)N1CCCc2ccccc21,i
Cc1c(C(=O)N2CCOCC2)oc2ccc(S(=O)(=O)N3CCOCC3)cc12,i
O=C1OC(c2cccc([N+](=O)[O-])c2)=N/C1=C\c1ccc(Cl)cc1Cl,i
O=C1NC(=O)/C(=C/c2ccc(-c3cc([N+](=O)[O-])ccc3Cl)o2)S1,i
CC(C)(C)NC(=O)NCCc1nc2cccnc2n1Cc1ccccc1,i
COCCOC(=O)Nc1nc2ccc(OC)cc2s1,i
COc1ccc2cc3cc(C(=O)Nc4ccc(C)cc4Cl)oc3nc2c1,i
CCN(c1ccccc1)S(=O)(=O)c1cc([N+](=O)[O-])ccc1N,32.0%*
O=C(Nc1nc2ccccc2s1)c1ccccc1F,i
COc1ccc(S(=O)(=O)N=C2C=C(Nc3ccccc3)C(=O)c3ccccc32)cc1,85.0%*
CC(C)(C)n1cnc2cc(NCc3ccccn3)ccc21,i
CCN(CC)C(=O)c1ccc(Cl)c(NC(=O)COc2ccccc2O)c1,i
CC(Cn1cccn1)C(=O)N1CCC(c2cc(C(C)C)n[nH]2)CC1 (stereo not drawn),i
Cc1nnc(NC(=O)c2ccc([N+](=O)[O-])cc2Cl)s1,i
CCc1ccc(S(=O)(=O)N=C2C=C(Nc3ccccc3)C(=O)c3ccccc32)cc1,79.0%*
Cc1nc2c(C(=O)NCc3ccc4c(c3)OCO4)cnn2c(C)c1Cc1ccc(F)cc1,i
Cc1ccc(/C=C/NC(=O)c2ccco2)cc1C,31.0%*
Cn1nnnc1SCCNC(=O)c1ccc2oc(-c3cccc(F)c3)nc2c1,i
COc1cc(NC(=O)CCCn2nc(C)c([N+](=O)[O-])c2C)c(OC)cc1Cl,i
O=C(Nc1nc(-c2ccc(Cl)cc2)cs1)c1cccs1,i
Cc1ccnc(CC(C)N(C)C(=O)c2cc(-c3cnn(C)c3)nc3c(C)cccc23)c1 (stereo not drawn),i
CCOc1ccc(NC2=NS(=O)(=O)c3ccccc32)cc1,i
Cc1ccccc1NCN1C(=O)c2cccc([N+](=O)[O-])c2C1=O,i
O=C1CCCN2N=C(SCC(=O)OCc3ccccc3)SC2=N1,i
SMILES,ST2 inh
O=C(Nc1ccc(C(F)(F)F)cc1)C1CCN(S(=O)(=O)c2cccs2)CC1,i
N#Cc1cc([N+](=O)[O-])cnc1NCCO,i
CC(C)(C)C(=O)Nc1ccnn1C1CCN(C(=O)CC2=CCCCC2)CC1,i
C=CCN1C(=O)/C(=C/c2ccccc2)SC1=Nc1cccc([N+](=O)[O-])c1,47.0%*
Clc1ccccc1Nc1cccc2nccnc12,39.0%*
COc1ccc(Cl)cc1C(=O)Nc1ccc(S(=O)(=O)Nc2nccs2)cc1,i
COc1ccc2cc3cc(C(=O)NCc4ccc(C)cc4)sc3nc2c1,31.0%*
O=C(c1ccc(Cl)cc1)N1CCN(c2ccc([N+](=O)[O-])c3ncccc23)CC1,i
Cc1ccc(C(=O)NC2C(=O)Nc3cccc(C)c32)cc1NC(=O)C1CCCC1 (stereo not drawn),i
CCc1ccc(N=Cc2cc(Br)ccc2O)cc1,36.0%*
O=C(CSc1nc2c([nH]c3ccccc32)c(=O)n1-c1cccc(Cl)c1)N1CCOCC1,35.0%*
COc1ccccc1CNC(=O)C1c2cc(OC)c(OC)cc2C(=O)N(C)C1c1ccccc1F (stereo not drawn),i
COc1ccc(Br)cc1C=Nc1c(-c2ccco2)nc2ccccn12,30.0%*
CC(C)CNC(=O)NCCc1nc2cccnc2n1Cc1ccccc1,i
COc1ccc(N=Cc2c(C)c(Cl)c(C)c([N+](=O)[O-])c2O)cc1OC,i
CC1=NN(c2cccc(Br)c2)C(=O)/C1=C/c1ccc(-c2ccc3c(c2)C(=O)OC3)o1,i
Cc1nc2c(C(=O)N3CCCC3)c[nH]n2c(=O)c1Cc1ccc(Cl)cc1,i
O=C(Nc1nonc1-c1nc2ccccc2[nH]1)c1ccccc1Cl,32.0%*
COC1CCCN(C(=O)CC2c3ccccc3CCc3ccccc32)C1 (stereo not drawn),i
O=C(Nc1ccc(F)c(Cl)c1)c1cnc2n(c1=O)CCS2,i
Cc1ccc2ncnc(Nc3ccccc3Cl)c2c1,i
Cc1ccc(S(=O)(=O)N[C@H]2CO[C@H]3[C@@H]2OC[C@@H]3n2nnnc2Oc2cccc(N(C)C)c2)cc1,i
Cc1cc(C)c(OCC(=O)Nc2ccc(S(N)(=O)=O)cc2)c(C)c1,i
COc1cc(-c2ncnn2-c2ccc(F)c([N+](=O)[O-])c2)ccc1OCc1ccccc1,i
COc1cc(Br)c(/C=C2\C(=O)N(c3cccc(Cl)c3)N=C2C)cc1OC,i
SMILES,ST2 inh
O=C1c2cccc([N+](=O)[O-])c2C(=O)N1C1CCCCCCC1,36.0%*
CCCCOc1ccc(/C=C2\N=C(c3cccc([N+](=O)[O-])c3)OC2=O)cc1,i
CC(NC(=O)c1ccccc1C(=O)NC(C)c1ccccc1)c1ccccc1 (stereo not drawn),i
O=C(OCc1ccccc1)c1cccc(C(=O)OCc2ccccc2)n1,i
CC1=C(C(=O)Nc2ccc(C)cc2C)C(c2ccccc2OC(F)F)n2nnnc2N1 (stereo not drawn),i
COc1ccc2nc3oc(C(=O)Nc4ccccc4F)cc3cc2c1,i
